Results: PubChem BioAssay (NCATS)
Records with an inconclusive call do not appear. Activity calls are given as the source filed them. Unless noted, the call rests on the fitted dose curve; in most records, active means well fitted curve in the direction sought with a large enough effect; inconclusive means small, poorly fitted or top-dose-only effect, or another doubt; inactive means no such curve, though single readings can be large; an effect the other way counts as inactive or inconclusive.

Tests used:
[1] = Cell Viability - Jurkat (AID 426;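 active means dose-dependent loss of cell ATP signal giving a full or clear fitted curve, ranked by lower potency value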; further: potency means the concentration at half of the fitted maximal effect); conditions: qHTS
How it was run: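 Cytotoxicity taken as drop in cellular ATP (CellTiter-Glo luminescence, 20 min room temperature) after 40 hr, 37C treatment of 5000 Jurkat Clone E6-1 cells per well; concentration-response fitted with Hill equation for AC50.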

[2] = Cell Viability - Hek293 (AID 427;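 active means compounds whose dose-response curve shows a full or clear partial loss of cell viability, called from curve shape rather than a numeric limit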;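 further: potency means the concentration at half of the fitted maximal effect; cells exposed to compound for 40 hours at 37 °C before reading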); conditions: qHTS
How it was run: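 HEK293 cells in complete medium were exposed to compound for 40 hr at 37 °C, then cellular ATP was read by CellTiter-Glo luminescence. Data were normalized to DMSO (basal) and 100 uM tamoxifen (100% inhibition), and AC50 came from Hill fits.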

[3] = Cell Viability - HepG2 (AID 433; calls by dose curve;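 further: potency means the concentration at half of the fitted maximal effect; potency for ATP loss meaning cytotoxicity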); conditions: qHTS
How it was run: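 ATP luminescence (CellTiter-Glo) after 40 h compound exposure, 37 °C, HepG2, 1500 cells/well, complete medium. Normalized: DMSO = basal, 100 uM tamoxifen = 100% inhibition. AC50 via standard Hill equation.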

[4] = Cell Viability - MRC5 (AID 434; calls by dose curve;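 further: potency means the concentration at half of the fitted maximal effect; potency reflects cytotoxicity seen as loss of intracellular ATP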); conditions: MRC5 lung fibroblast viability, qHTS
How it was run: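 Decrease in intracellular ATP, quantified by luciferase light output, reflects compound toxicity toward MRC5 cells exposed for 40 hr in complete culture medium. Concentration-response curves, scaled between DMSO and 100 uM tamoxifen, gave AC50 values.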

[5] = Cell Viability - SK-N-SH (AID 435; calls by dose curve; further: potency means the concentration at half of the fitted maximal effect); conditions: SK-N-SH neuroblastoma cell viability qHTS
How it was run: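 CellTiter-Glo ATP luminescence, 20 min RT read; cells pre-plated 5 hr, compound 40 hr at 37 °C, 1500 cells/well, complete medium. Normalized DMSO = 0, 100 uM tamoxifen = 100% inhibition; Hill-fit AC50.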

[6] = biological target: Mitogen-activated protein kinase 10 (Mus musculus) (UniProt Q61831); assay: JNK3 AlphaScreen Assay (AID 530; active means well fitted curve in either direction with a large enough effect, not every such curve was filed as active;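 further: kinase came from lysate of stimulated human HepG2 cells; signal reports phosphorylation of biotinylated GST-cJun 1-79 at Ser73 with 10 µM ATP; on the % scale 0 is the no-effect control and ±100 the full control effect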); conditions: JNK3 lysate, c-Jun phosphorylation; series mostly up to 57.1 µM
How it was run: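 Phosphorylation of biotinylated GST-cJun(1-79) at Ser73 is measured by AlphaScreen proximity luminescence. Enzyme is JNK3 in HepG2 lysates activated with interleukin-1beta and tumor necrosis factor alpha; ATP is 10 uM final.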

[7] = Cell Viability - N2a (AID 540); conditions: N2a mouse neuroblastoma cell viability; activity change, negative = cytotoxicity: at 92.2 µM (top of the series);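 further: plate controls were DMSO alone for no effect and tamoxifen control for full effect; nearly all actives have a fitted effect of over 45% in size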
How it was run: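 CellTiter-Glo ATP luminescence, read 20 min after reagent at room temperature, reported viability following 40 h compound treatment at 37 °C. N2a mouse neuroblastoma cells seeded 1500/well; Hill equation gave AC50.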

[8] = Cell Viability - HUV-EC-C (AID 542); conditions: HUV-EC-C endothelial cell viability, qHTS; series mostly up to 92.2 µM; further: on the % scale 0 is the no-effect control and ±100 the full control effect; nearly all actives have a fitted effect of over 35% in size
How it was run: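 CellTiter-Glo luminescence measured ATP loss in HUV-EC-C cells (1000/well) after 40 hr compound exposure at 37 °C, in complete culture medium. Concentration-response data were Hill-fitted to give AC50.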

[9] = Cell Viability - H-4-II-E (AID 543); conditions: H-4-II-E rat hepatoma viability; series mostly up to 92.2 µM; further: on the % scale 0 is the no-effect control and ±100 the full control effect; nearly all actives have a fitted effect of over 35% in size
How it was run: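 CellTiter-Glo luminescence (intracellular ATP) measured after 40 h compound exposure at 37 °C in H-4-II-E rat hepatoma cells seeded at 1500/well. Values are AC50s fitted with the standard Hill equation.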

[10] = Cell Viability - SH-SY5Y (AID 544); conditions: SH-SY5Y neuroblastoma cell viability; viability change, negative = cytotoxic: at 92.2 µM (top of the series); further: nearly all actives have a fitted effect of over 55% in size
How it was run: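 Cytotoxicity measured via ATP-dependent luciferase luminescence (CellTiter-Glo) following 40 h, 37 °C exposure of 1500 SH-SY5Y cells per well. Concentration-response data were fitted with the standard Hill equation to give AC50.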

[11] = Cell Viability - Mesenchymal (AID 546); conditions: mesenchymal cells viability, qHTS; series mostly up to 91.7 µM;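 further: cells exposed to compound for 40 hours before reading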
How it was run: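 In this qHTS cytotoxicity format, glomerulus-derived human mesenchymal kidney cells received compound for 40 hr, then luciferase-based ATP quantitation. Concentration-response data were fitted with the Hill equation.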

[12] = Cellular Toxicity (caspase-3) HepG2 (AID 654); conditions: HepG2 caspase-3 activation, luminescence; series mostly up to 92.2 µM;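 further: cells exposed to compound for 16 hours before reading; 0% = DMSO alone and 100% = caspase signal from 100 µM tamoxifen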
How it was run: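 Caspase 3/7 activation is measured as a luminescence increase (aminoluciferin substrate) after 16 h compound exposure of human hepatocarcinoma HepG2 cells. AC50 values are Hill fits, scaled between DMSO baseline and 100 uM tamoxifen stimulation.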

[13] = Cellular Toxicity (caspase-3) Jurkat (AID 655); conditions: Jurkat caspase-3 activation, luminescence; caspase-3 activation: at 92.2 µM (top of the series), DMSO = 0%, tamoxifen = 100%;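 further: cells exposed to compound for 16 h at 37 °C before reading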
How it was run: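 Luminescent caspase-3/7 readout (aminoluciferin substrate cleavage) in human T-cell leukemia Jurkat cells after 16 hr compound exposure. Concentration-response normalized to DMSO and 100 uM tamoxifen; AC50 by standard Hill equation.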

[14] = Cellular Toxicity (caspase-3) HUV-EC-C (AID 656); conditions: HUV-EC-C cells, caspase-3 activation (apoptosis), vehicle = 0, 100 µM tamoxifen = 100%; series mostly up to 92.2 µM
How it was run: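 Luminescent caspase-3/7 activation (aminoluciferin substrate cleavage) in HUV-EC-C cells after 16 hr compound exposure, 37°C. Signal normalized to DMSO basal and 100 uM tamoxifen as 100%; AC50 from concentration-response fitted with the Hill equation.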

[15] = Cellular Toxicity (caspase-3) SHSY5Y (AID 657); conditions: SH-SY5Y caspase-3 activation, DMSO zero, 10 µM staurosporine = 100%; series mostly up to 91.7 µM;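 further: cells exposed to compound for 16 hours at 37 °C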
How it was run: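 Luminescent caspase-3/7 readout (aminoluciferin release) in SH-SY5Y cells after 16 h compound exposure in complete medium. Activity scaled between DMSO basal and 10 uM staurosporine as 100%; concentration-response fitted to Hill equation for AC50.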

[16] = Cellular Toxicity (caspase-3) BJ (AID 658); conditions: BJ fibroblasts, luminescence, normalized: DMSO 0%, staurosporine 100%; series mostly up to 91.7 µM;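 further: cells exposed to compound for 16 hours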
How it was run: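 Plated BJ cells (1000/well) rested 5 hr, received compound for 16 hr at 37 °C, then Caspase-Glo 3/7 reagent for 1 hr at room temperature before luminescence reading.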

[17] = Cellular Toxicity (caspase-3) MRC-5 (AID 659); conditions: MRC-5 cells, luminescence, normalized: DMSO 0%, 10 µM staurosporine 100%; series mostly up to 91.7 µM;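 further: cells exposed to compound for 16 h at 37 °C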
How it was run: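 Apoptosis readout in MRC-5 cells: luciferase light generated after caspase 3/7 cleaves a peptide-aminoluciferin substrate, measured post 16 hr compound incubation at 37 °C.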

[18] = Cell Viability - NIH 3T3 (AID 541); conditions: NIH 3T3 cell viability, qHTS; activity change, negative = cytotoxicity: at 92.2 µM (top of the series);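 further: plate controls were DMSO alone for no effect and tamoxifen positive control for full effect; nearly all actives have a fitted effect of over 25% in size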
How it was run: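 Intracellular ATP (CellTiter-Glo luminescence, 20 min at room temperature) measured after 40 hr compound exposure at 37 °C of 1000 NIH 3T3 mouse fibroblasts/well in complete medium; AC50 derived by Hill-equation modelling of qHTS concentration-response curves.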

[19] = Cell Viability - Renal Proximal Tubule (AID 545); conditions: renal proximal tubule cells viability, primary cells of rat origin; series mostly up to 91.7 µM; further: nearly all actives have a fitted effect of over 40% in size
How it was run: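 Rat kidney proximal tubule cells, freshly isolated; 1000 cells/well, 5 hr settle, compound 40 hr 37 °C. CellTiter-Glo 20 min RT, luminescence read. AC50 by standard Hill fit.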

CC(=O)c1ccccc1[N+](=O)[O-]
inactive: Potency [1] > 92 µM | Potency [2] > 92 µM | Potency [3] > 92 µM | Potency [4] > 92 µM | Potency [5] > 92 µM | outcome [6] | activity change, negative = cytotoxicity [7] -16.5% | Potency [8] | Potency [9] | Potency [10] | Potency [11] | Potency [12] | caspase-3 activation [13] 0.506% | outcome [14] | outcome [15] | outcome [16] | outcome [17]

CC/C=C/C#N
inactive: Potency [1] > 92 µM | Potency [2] > 92 µM | Potency [3] > 92 µM | Potency [4] > 92 µM | Potency [5] > 92 µM | outcome [6] | activity change, negative = cytotoxicity [7] -7.86% | Potency [18] | Potency [8] | Potency [9] | Potency [10] | Potency [19] | Potency [11] | Potency [12] | caspase-3 activation [13] -0.0351% | outcome [14] | outcome [15] | outcome [16] | outcome [17]

CC1CCCO1 (stereo not given)
inactive: Potency [1] > 92 µM | Potency [2] > 92 µM | Potency [3] > 92 µM | Potency [4] > 92 µM | Potency [5] > 92 µM | activity change, negative = cytotoxicity [7] -13.8% | Potency [18] | Potency [8] | Potency [9] | Potency [10] | Potency [19] | Potency [11] | Potency [12] | caspase-3 activation [13] 1.31% | outcome [14] | outcome [15] | outcome [16] | outcome [17]

CC(CCl)OC(C)CCl (stereo not given)
inactive: Potency [1] > 92 µM | Potency [2] > 92 µM | Potency [3] > 92 µM | Potency [4] > 92 µM | Potency [5] > 92 µM | outcome [6] | activity change, negative = cytotoxicity [7] 2.8% | Potency [18] | Potency [8] | Potency [9] | Potency [10] | Potency [19] | Potency [11] | Potency [12] | caspase-3 activation [13] 1.36% | outcome [14] | outcome [15] | outcome [16] | outcome [17]

Cc1c(C(=O)O)cccc1[N+](=O)[O-]
inactive: Potency [1] > 92 µM | Potency [2] > 92 µM | Potency [3] > 92 µM | Potency [5] > 92 µM | activity change, negative = cytotoxicity [7] 5.3% | Potency [18] | Potency [8] | Potency [9] | Potency [10] | Potency [19] | Potency [11] | caspase-3 activation [13] 1.11% | outcome [14] | outcome [15] | outcome [16] | outcome [17]

CC(=O)CCc1ccccc1
inactive: Potency [1] > 92 µM | Potency [2] > 92 µM | Potency [3] > 92 µM | Potency [4] > 92 µM | Potency [5] > 92 µM | outcome [6] | activity change, negative = cytotoxicity [7] -2.11% | Potency [18] | Potency [8] | Potency [9] | Potency [10] | Potency [19] | Potency [11] | Potency [12] | caspase-3 activation [13] -1.19% | outcome [15] | outcome [16]

Cc1cccc([N+](=O)[O-])c1C(=O)O
inactive: Potency [1] > 92 µM | Potency [2] > 92 µM | Potency [3] > 92 µM | Potency [4] > 92 µM | Potency [5] > 92 µM | activity change, negative = cytotoxicity [7] 11.2% | Potency [18] | Potency [8] | Potency [9] | Potency [10] | Potency [19] | Potency [11] | caspase-3 activation [13] 0.48% | outcome [14] | outcome [15] | outcome [16] | outcome [17]

C/C(C=O)=C/c1ccccc1
inactive: Potency [1] > 92 µM | Potency [2] > 92 µM | Potency [3] > 92 µM | Potency [4] > 92 µM | Potency [5] > 92 µM | outcome [6] | activity change, negative = cytotoxicity [7] -1.48% | Potency [18] | Potency [8] | Potency [9] | Potency [10] | Potency [19] | Potency [11] | caspase-3 activation [13] -0.305% | outcome [14] | outcome [15] | outcome [16] | outcome [17]

NC(=S)NNC(N)=S
inactive: Potency [1] > 92 µM | Potency [2] > 92 µM | Potency [3] > 92 µM | Potency [4] > 92 µM | Potency [5] > 92 µM | outcome [6] | activity change, negative = cytotoxicity [7] 4.33% | Potency [18] | Potency [8] | Potency [9] | Potency [10] | Potency [19] | Potency [11] | Potency [12] | caspase-3 activation [13] 0.7% | outcome [14] | outcome [15] | outcome [16]

CCCCC(CC)C(=O)O (stereo not given)
inactive: Potency [1] > 92 µM | Potency [2] > 92 µM | Potency [3] > 92 µM | Potency [4] > 92 µM | Potency [5] > 92 µM | outcome [6] | activity change, negative = cytotoxicity [7] 4.15% | Potency [18] | Potency [8] | Potency [9] | Potency [10] | Potency [19] | Potency [11] | caspase-3 activation [13] 1.13% | outcome [14] | outcome [15] | outcome [16] | outcome [17]

Cc1cccc(C(=O)O)c1
inactive: Potency [1] > 92 µM | Potency [2] > 92 µM | Potency [3] > 92 µM | Potency [4] > 92 µM | Potency [5] > 92 µM | outcome [6] | activity change, negative = cytotoxicity [7] -7% | Potency [18] | Potency [8] | Potency [9] | Potency [10] | Potency [19] | Potency [11] | Potency [12] | caspase-3 activation [13] -6.77% | outcome [14] | outcome [15] | outcome [16] | outcome [17]

O=C(O)c1c(Cl)cccc1Cl
inactive: Potency [2] > 92 µM | Potency [3] > 92 µM | Potency [4] > 92 µM | outcome [6] | activity change, negative = cytotoxicity [7] -6.78% | Potency [8] | Potency [9] | Potency [10] | Potency [19] | Potency [11] | caspase-3 activation [13] 0.737% | outcome [14] | outcome [15] | outcome [16] | outcome [17]

COc1cccc2sc(N)nc12
inactive: Potency [1] > 92 µM | Potency [2] > 92 µM | Potency [3] > 92 µM | Potency [4] > 92 µM | Potency [5] > 92 µM | outcome [6] | activity change, negative = cytotoxicity [7] -10.1% | Potency [18] | Potency [8] | Potency [9] | Potency [10] | Potency [19] | Potency [11] | Potency [12] | caspase-3 activation [13] -0.447% | outcome [14] | outcome [15] | outcome [16] | outcome [17]
